About 83,000 compounds went through this panel and 20% of them were active in at least one assay; those are over-represented in the sample as a whole.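 Values shown are percent growth following 48 h exposure of cells in 96-well plates to a single concentration of compound; below 10 was considered active.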 Active and inactive are the calls of the source.

The record followed here is PubChem BioAssay (NCI).

The assay relates to HCC-2998 colon. The experiment in a line: NCI-60 one-dose screen, 48 h (100 = growth as untreated, 0 = no growth, -100 = all killed). The conditions noted are these: 10 µM unless noted.
With `COc1cc(CNC(=O)C[C@H](C)CCC=C(C)C)ccc1OCc1cn(-c2ccc(Br)cc2)nn1`, the growth was 95.8% (inactive). As for `Cc1cccc(C)c1Nc1nnc(-c2c[nH]c3ccccc23)o1`, the growth was 119% (inactive). For the compound `COc1cc(CNC(=O)C[C@H](C)CCC=C(C)C)ccc1OCc1cn(-c2ccc(Cl)c(Cl)c2)nn1`, the growth was 93.5% (inactive). For the compound `Cc1ccc(C(C)C)cc1Oc1cccc(-c2c(-c3ccc(C(F)(F)F)cc3)ncn2C2CCNCC2)n1`, the growth was -85.4% (active).

As to `COc1cc(CNC(=O)C[C@H](C)CCC=C(C)C)ccc1OCc1cn(-c2cccc(C(F)(F)F)c2)nn1`, the growth was 111% (inactive). Consider `Cc1ccc(Nc2nnc(-c3c[nH]c4ccccc34)o2)c(C)c1`, for which the growth is -13.6% (active). On to `CC1=C(C)C(=O)C(N2CCSCC2)=CC1=O`, for which the growth is 109% (inactive). Turning to `COc1ccc(C(=O)c2cc(C(C)=O)c3c(C)cc(C)cn23)cc1`, the growth was 76.1% (inactive).

For `O=C(c1ccc(O)cc1)C1[C@H](c2ccccc2Br)[C@@H](c2ccccc2)NC12C(=O)Nc1ccccc12` (stereo not given in full), the growth is -7.94% (active). As for `C=CCSc1nnc(-c2ccc(-c3nc4ccccc4[nH]3)cc2)o1`, the growth is 97.9% (inactive). `COc1cc(/C=C/C(=O)c2cnn(-c3cc(=O)[nH]c4ccc(C)cc34)c2C)cc(OC)c1OC`: the growth is -99% (active). Next, `COc1cc(-c2ccc3ncnc(N4CCc5ccc(Cl)cc54)c3c2)cnc1Cl`: 28% (inactive). To `COc1ccc(NC(=O)Cn2c(/C=C/c3cccc(OC)c3)nc3ccccc3c2=O)cc1` belongs 92.5% (inactive); to `CC[C@]12C=CCN3CC[C@]4(C(=C(C(=O)OC)C1)Nc1cc(OC)c([C@@H]5[C@H]6O[C@H]6[C@@]6(CC)CC(C(=O)OC)=C7Nc8cc(O)ccc8[C@@]78CCN5[C@@H]68)cc14)[C@@H]32`, -76.3% (active); to `COc1ccc2nc(NC(=O)c3ccc(N(C)C)cc3)sc2c1`, 98.2% (inactive). For the compound `Cc1nc(N)ncc1-c1ccc2ncnc(N3CCc4cc(F)c(Cl)cc43)c2c1`, the growth was 80.7% (inactive). Turning to `N#Cc1ccc(C(=O)CSc2nc3c(c(Nc4ccc(S(N)(=O)=O)cc4)n2)CCC3)cc1`, the growth was 15.8% (inactive).

Regarding `CN(C(=O)CN1C(=O)/C(=C/c2ccco2)SC1=S)C1CCS(=O)(=O)C1` (stereo not given), the growth was 104% (inactive). For `O=C(Nc1ccc(-c2ccc3c(c2)NC(=O)/C3=C\c2ccc[nH]2)cc1)Nc1cccc(Cl)c1`, the growth was -24.2% (active). In the case of `COC(=O)c1c(C(=O)OC)c2c3ccccc3c3ccccc3n2c1C(=O)C(F)(F)F`, the growth is 122% (inactive). Next, `O=C(N/N=C/c1c[nH]c2ccccc12)Nc1ccc(F)c(Cl)c1`: 3.69% (active); `O=C(CSc1nnc(-c2ccc(-c3nc4ccc(Cl)cc4[nH]3)cc2)o1)Nc1ccc(Br)cc1`: 76.9% (inactive). With `Cn1cc(-c2cc(N)n3nc(-c4c[nH]c5ccc(Cl)cc45)cc3n2)c2cccnc21`, the growth is -98.5% (active).

On to `COc1ccc2c(c1)C(Sc1ccc(Cl)cc1)c1c(nc(N)c(C#N)c1N)O2` (stereo not given), for which the growth was 94.2% (inactive). To `Cc1ccccc1NC(=O)c1cccc(NC(=O)CCl)c1` belongs 96.1% (inactive); to `Oc1cncc(-c2ccc3ncnc(N4CCc5cc(F)c(Cl)cc54)c3c2)c1`, 51.7% (inactive); to `Nc1nnc(-c2cncc(Br)c2)c(-c2c[nH]c3ccc(Br)cc23)n1`, 74.7% (inactive). To `C/C(=N/O)c1ccc(NC(=O)CSc2nnc(-c3ccc(-c4nc5ccc(Cl)cc5[nH]4)cc3)o2)cc1` belongs 71.2% (inactive).

With `CCCCCCCCc1cccc(CC(=O)Nc2ccc(C)cc2C(=O)O)c1`, the growth is 69.4% [25 µM] (inactive). To `Cc1ccc(C(=O)Nc2cc(-n3cnc(F)c3)cc(C(F)(F)F)c2)cc1C#Cc1cnc2cccnn12` belongs 70.6% (inactive); to `CC[C@]12C=CCN3CC[C@@]4(c5ccc(OC)cc5N(C)[C@H]4[C@@](O)(C(=O)OC)[C@@H]1OC(=O)CCCC[P+](c1ccc(F)cc1)(c1ccc(F)cc1)c1ccc(F)cc1)[C@@H]32`, 19.4% (inactive). Next, `COc1ccc2c(c1)N=c1c-2cc2c(O)[nH]c(=S)n2c1=O`: 60.1% (inactive); `O=C(CSc1nnc(-c2ccc(-c3nc4ccccc4[nH]3)cc2)o1)Nc1ccc(Cl)cc1`: 59.6% (inactive).

`N/C(=N\c1nc2ccc([N+](=O)[O-])cc2s1)NC(=O)Nc1ccccc1Cl`: the growth was 86.6% (inactive). For the compound `Fc1ccc(N2CC(Cn3c(C(F)(F)F)cc4c(Cl)ncnc43)C2)c(F)c1`, the growth is -91.4% (active).
